According to PubChem BioAssay AID1159580 (chemical genetic matrix, 2015):
The whole screen tested about 5,500 compounds, of which about 2,000 (36%) were called active. Not shown: some 18% with an inconclusive outcome. No stated cut-off is given here; in the data, active means normalized growth mostly below about 0.91 (no sharp cut-off); inconclusive means no clear call, values can overlap the other calls; inactive means mostly above about 0.92. This is one part of the list.

Assay: chemical genetic growth profiling, strain panel (AID 1159580);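 further: tested at 20 µM; growth read once vehicle control cultures reached saturation at 30 °C; 1 = growth at the plate median or of vehicle wells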
Conditions: S. cerevisiae deletion strains, growth OD

Measured: normalized growth

CCOc1ccc2nc(S(N)(=O)=O)sc2c1
inactive: locus YHR030C, strain SLT2, stronger effect = lower value 0.978 | locus YHR079C, strain IRE1, stronger effect = lower value 0.969 | locus YJL095W, strain BCK1, stronger effect = lower value 1.02 | locus YJR066W, strain TOR1, stronger effect = lower value 0.924 | locus YLR113W, strain HOG1, stronger effect = lower value 1.05 | locus YNL183C, strain NPR1, stronger effect = lower value 0.927 | locus YOR231W, strain MKK1, stronger effect = lower value 0.955 | locus YPL256C, strain CLN2, stronger effect = lower value 0.963

O=c1c2ccccc2nc2n1CCc1c-2[nH]c2ccccc12
inactive: locus YAL013W, strain DEP1, stronger effect = lower value 1.02 | locus YAL040C, strain CLN3, stronger effect = lower value 0.981 | locus YCL061C, strain MRC1 (second series), stronger effect = lower value 1.01 | locus YDR150W, strain NUM1, stronger effect = lower value 1.01 | locus YDR363W, strain ESC2, stronger effect = lower value 1.02 | locus YER002W, strain NOP16, stronger effect = lower value 0.996 | locus YGR078C, strain PAC10, stronger effect = lower value 1 | locus YJR075W, strain HOC1, stronger effect = lower value 1.02 | locus YMR263W, strain SAP30, stronger effect = lower value 1.01 | locus YMR307W, strain GAS1, stronger effect = lower value 0.999 | locus YNL128W, strain TEP1, stronger effect = lower value 0.964 | locus YNL153C, strain GIM3, stronger effect = lower value 0.928 | locus YNL175C, strain NOP13, stronger effect = lower value 0.945 | locus YNL197C, strain WHI3, stronger effect = lower value 0.97 | locus YNL224C, strain SQS1, stronger effect = lower value 0.982 | locus YNL322C, strain KRE1, stronger effect = lower value 1.02 | locus YOR083W, strain WHI5 (second series), stronger effect = lower value 0.906 | locus YPL055C, strain LGE1, stronger effect = lower value 1.02 | locus YPL241C, strain CIN2, stronger effect = lower value 1
